These results are taken from PubChem BioAssay AID1159554 (Broad Institute, 2015).

The structures appear in SMILES notation. Hit rate of the full screen: of about 94,000 compounds, about 2,100 (2.2%) were called active. Rule as the data show it: active = activity change below about -80%; inconclusive = no clear call, values can overlap the other calls; inactive = above that. The list comes from a sample in which actives are over-represented; it also holds similar structures and randomly drawn compounds.

This assay is described as follows: Dd2 malaria parasite growth inhibition – SYBR Green fluorescence, single dose replicates, primary screen (AID 1159554). The settings on record: P. falciparum Dd2 growth, 72 h, at 10 µM, active compounds read low.
`C[C@@H]1CN([C@H](C)CO)S(=O)(=O)c2ccc(/C=C/c3ccccc3)cc2O[C@@H]1CN(C)Cc1ccccc1`: the activity change is -19.9% (inactive).
`O=C(C[C@@H]1CC[C@@H]2[C@H](COC[C@@H](O)CN2Cc2cc(F)cc(F)c2)O1)NCc1cccc(F)c1`: the activity change is -16.3% (inactive).
As for `COc1cccc(C#Cc2cnc3c(c2)C(=O)N([C@@H](C)CO)C[C@H](C)[C@@H](CN(C)C(C)=O)O3)c1`, the figure is -15.1% (inactive); as for `CN(C)CC#Cc1ccc([C@@H]2[C@H](CO)N3CCCCN(C(=O)Nc4ccc(F)cc4)C[C@@H]23)cc1`, -18.7% (inactive).
In the case of `C[C@@H]1CCCCO[C@@H](CN(C)S(=O)(=O)c2cn(C)cn2)[C@H](C)CN([C@@H](C)CO)C(=O)c2cc(NC(=O)Nc3ccccc3)ccc2O1`, the activity change is -13.9% (inactive).
As for `CN1C(=O)c2cc(NC(=O)C3CCCC3)ccc2OC[C@H]2O[C@@H](CC(=O)NCCc3ccncc3)CC[C@H]21`, the figure is 22.6% (inactive); as for `CC(C)NC(=O)N[C@H]1C=C[C@H](CC(=O)NCCN2CCCC2)O[C@@H]1CO`, 9.57% (inactive); as for `CO[C@H]1CN(C)C(=O)c2cc(NC(=O)c3nc4ccccc4s3)ccc2OC[C@H](C)N(Cc2cccnc2)C[C@@H]1C`, -15.4% (inactive).
In the case of `Cn1cnc(S(=O)(=O)N2C[C@@H](O)COC[C@@H]3O[C@H](CC(=O)NC4CCC4)CC[C@H]32)c1` it was 8.29% (inactive); in that of `Cc1ccc(S(=O)(=O)Nc2ccc3c(c2)C(=O)N([C@@H](C)CO)C[C@@H](C)[C@H](CN(C)Cc2ccc(Cl)c(Cl)c2)OCCCC[C@@H](C)O3)cc1`, -43.2% (inactive).
Turning to `CCNC(=O)C[C@@H]1CC[C@H]2[C@@H](COc3ccc(NC(=O)Cc4cccs4)cc3C(=O)N2C)O1`, the activity change was 3.93% (inactive).
As for `COc1ccc(NC(=O)Nc2ccc3c(c2)C(=O)N([C@H](C)CO)C[C@H](C)[C@@H](CN(C)C(=O)Nc2ccc(OC)cc2)OCCCC[C@H](C)O3)cc1`, the figure is -22.2% (inactive); as for `COc1ccc2c3c([nH]c2c1)[C@H](CO)N(Cc1nccs1)CC31CCN(Cc2ccncc2)CC1`, -85.5% (active); as for `C[C@H](CO)N1C[C@H](C)[C@@H](CN(C)Cc2ccc(C(=O)Nc3ccccc3N)cc2)Oc2c(NC(=O)c3ccc(-c4nccs4)cc3)cccc2C1=O`, -90% (active).
`COc1ccc(-c2cnc3c(c2)C(=O)N([C@@H](C)CO)C[C@H](C)[C@@H](CN(C)C(=O)C2CC2)O3)cc1`: the activity change is 13.9% (inactive).
As to `COCCNC(=O)[C@H]1[C@H](CO)[C@H]2Cn3c(ccc(-c4ccccc4F)c3=O)[C@H]2N1C(=O)C1CCC1`, the activity change was -8.98% (inactive).
With `COc1cccc(NC(=O)C[C@@H]2CC[C@@H]3[C@H](COc4ccc(NC(=O)C5CCOCC5)cc4C(=O)N3C)O2)c1`, the activity change is 11.1% (inactive).
On to `Cc1cc(C(=O)Nc2cccc3c2O[C@@H](CN(C)Cc2ccc(C(=O)Nc4ccccc4N)cc2)[C@H](C)CN([C@@H](C)CO)C3=O)n(C)n1`, for which the activity change was -84.4% (active).
In the case of `C[C@H](CO)N1C[C@H](C)[C@@H](CN(C)CC2CC2)Oc2ccc(NC(=O)Nc3ccccc3)cc2CC1=O` it was -83.5% (active); in that of `O=C(N[C@@H]1C=C[C@H](CC(=O)N2CCOCC2)O[C@H]1CO)c1ccccn1`, 34% (inactive).
Turning to `C[C@H](O)C#Cc1ccc2c(c1)O[C@@H](CN(C)C(=O)C1CC1)[C@H](C)CN([C@H](C)CO)S2(=O)=O`, the activity change was 2.01% (inactive).
On to `CN1c2ccc(C3=CCCCC3)cc2[C@@H]2[C@@H](CCN2C(=O)Nc2cc(F)ccc2F)[C@@H]1CO`, for which the activity change is -41.1% (inactive).
In the case of `C[C@@H]1CN([C@@H](C)CO)C(=O)c2cc(NC(=O)Cc3ccccc3)ccc2O[C@@H](C)CCCCO[C@@H]1CN(C)C(=O)Nc1ccccc1` it was -51.5% (inactive); in that of `C[C@H]1CCCCO[C@@H](CN(C)C(=O)C2CCCCC2)[C@@H](C)CN([C@@H](C)CO)C(=O)c2cc(NS(=O)(=O)c3cccs3)ccc2O1`, -83.8% (active).
In the case of `CO[C@@H]1CN(C)C(=O)c2cc(NC(=O)NC3CCCC3)ccc2OC[C@H](C)NC[C@H]1C` it was 14.4% (inactive).
With `CCC(=O)N(C)C[C@H]1Oc2cc(/C=C/c3ccccc3)ccc2S(=O)(=O)N([C@H](C)CO)C[C@@H]1C`, the activity change is -32.1% (inactive).
As for `Cc1noc(C)c1S(=O)(=O)Nc1ccc2c(c1)C(=O)N([C@@H](C)CO)C[C@H](C)[C@@H](CN(C)C(=O)Nc1cccc3ccccc13)OCCCC[C@H](C)O2`, the figure is -88.5% (active).
For `CCC(=O)Nc1ccc2c(c1)OC[C@H](C)N(C(=O)Cc1cccnc1)C[C@@H](C)[C@@H](OC)CN(C)C2=O`, the activity change is 8.05% (inactive).
For the molecule `CCCNC(=O)C[C@@H]1CC[C@H]2[C@@H](COc3ccc(NC(=O)C4CCCC4)cc3C(=O)N2C)O1`, the activity change was 5.93% (inactive).
On to `Cc1ccccc1S(=O)(=O)N1CC(=O)N2[C@H](CO)[C@@H](c3ccc(C#Cc4ccccc4)cc3)[C@H]2C1`, for which the activity change was -22.9% (inactive).
In the case of `CC(C)(C)[S@](=O)N1Cc2cc(C(=O)N[C@@H]3CCN(Cc4ccccc4)C3)nc(-c3cccc(-c4ccncc4)c3)c2[C@@H]1CCO` it was -81.2% (active); in that of `C[C@@H]1CCCCO[C@@H](CN(C)C(=O)Nc2cccc3ccccc23)[C@H](C)CN([C@@H](C)CO)C(=O)c2cc(NS(=O)(=O)c3ccccc3)ccc2O1`, -2.21% (inactive); in that of `Cc1ccc(S(=O)(=O)Nc2ccc3c(c2)C(=O)N([C@H](C)CO)C[C@@H](C)[C@@H](CN(C)C)OCCCC[C@@H](C)O3)cc1`, -28.5% (inactive).
As for `C[C@H](CO)N1C[C@H](C)[C@H](CN(C)C(=O)C2CC2)Oc2ncc(C#Cc3ccccc3)cc2C1=O`, the figure is -17.2% (inactive); as for `COc1cccc(-c2ccc([C@@H]3[C@@H](C#N)N(C(=O)c4ccccn4)[C@H]3CO)cc2)c1`, -35.5% (inactive); as for `CCS(=O)(=O)N1CC2(CN(C(=O)c3ccc(F)cc3)[C@H](CO)c3c2c2ccc(OC)cc2n3C)C1`, -2.54% (inactive).
In the case of `Cc1ccc(S(=O)(=O)Nc2ccc3c(c2)CC(=O)N([C@@H](C)CO)C[C@H](C)[C@H](CN(C)Cc2ccccc2)O3)cc1` it was -4.27% (inactive); in that of `COc1ccccc1S(=O)(=O)N1CC[C@@H]2[C@H](CO)Nc3ccc(-c4ccccc4F)cc3[C@@H]21`, -2.28% (inactive).
`COc1ccc(-c2cnc3c(c2)C(=O)N([C@@H](C)CO)C[C@H](C)[C@H](CN(C)C(=O)Cc2cccnc2)O3)cc1`: the activity change was -2.15% (inactive).
`C/C=C/c1ccccc1[C@H]1[C@@H](C#N)N(C(C)=O)[C@@H]1CO`: the activity change was 7.51% (inactive).
Consider `COc1ccc(NC(=O)Nc2ccc3c(c2)C(=O)N([C@@H](C)CO)C[C@H](C)[C@H](CN(C)CC2CCCCC2)O3)cc1`, for which the activity change was 13.9% (inactive).
`O=C1CN(S(=O)(=O)c2ccccc2)C[C@H]2[C@H](c3ccc(C4=CCCC4)cc3)[C@@H](CO)N12`: the activity change is 5.25% (inactive).
In the case of `COc1ccc2c3c(n(C)c2c1)[C@H](CO)N(Cc1ccccc1F)CC31CN(C(=O)C2CCC2)C1` it was -14.5% (inactive).
In the case of `Cc1ccc(S(=O)(=O)N(C)C[C@H]2OCCCC[C@H](C)Oc3ccc(NC(=O)Cc4ccccc4)cc3C(=O)N([C@@H](C)CO)C[C@@H]2C)cc1` it was -81.9% (active); in that of `CC(C)NC(=O)Nc1ccc2c(c1)C(=O)N([C@@H](C)CO)C[C@@H](C)[C@@H](CN(C)C(=O)Nc1ccc(C(F)(F)F)cc1)OCCCC[C@H](C)O2`, -63.3% (inactive).
As for `C[C@@H]1CCCCO[C@@H](CN(C)Cc2ccc(Cl)c(Cl)c2)[C@H](C)CN([C@H](C)CO)C(=O)c2cc(NC(=O)Nc3ccc(F)cc3)ccc2O1`, the figure is -83% (active).
Consider `CC(C)NC(=O)N1[C@@H]2CN(C(=O)Nc3ccc(F)cc3)c3ccccc3[C@@H]2[C@@H]1CO`, for which the activity change is 18.6% (inactive).
For `OC[C@H]1[C@@H](c2ccc(/C=C/c3ccccc3)cc2)[C@H]2CN(Cc3cccnc3)CCCCN21`, the activity change is -61.1% (inactive).
On to `COc1cccc(CNC(=O)[C@@H]2[C@@H](CO)[C@@H]3Cn4c(ccc(-c5cccnc5)c4=O)[C@@H]3N2C)c1`, for which the activity change was 8.71% (inactive).
As for `CO[C@H](CN(C)C(=O)c1ccc2c(c1)OCO2)[C@H](C)CN([C@@H](C)CO)S(=O)(=O)c1ccc(Cl)cc1`, the figure is 10.7% (inactive).
`O=C(CC1CC1)N1CC[C@@H]2[C@@H](CO)Nc3ccc(-c4ccccc4)cc3[C@@H]21`: the activity change was 4.83% (inactive).
As for `COc1ccc(-c2ccccc2[C@H]2[C@@H](CO)N(C(=O)C3CCC3)[C@H]2C#N)cc1`, the figure is 17.9% (inactive); as for `CC(=O)N1Cc2cc(C(=O)NCc3cc(F)cc(F)c3)nc(-c3cccc(C4=CCCC4)c3)c2[C@@H]1CCO`, -66.6% (inactive); as for `C[C@H](O)C#Cc1cnc2c(c1)C(=O)N([C@H](C)CO)C[C@H](C)[C@H](CN(C)C(=O)c1ccc(F)cc1)O2`, 8.85% (inactive).
For `Cc1ccc(S(=O)(=O)N(C)C[C@H]2OCc3ccccc3-c3ccccc3C(=O)N([C@@H](C)CO)C[C@@H]2C)cc1`, the activity change was -59.6% (inactive).
As to `C[C@@H]1CN([C@@H](C)CO)C(=O)Cc2cc(NC(=O)C3CCCCC3)ccc2O[C@@H]1CN(C)Cc1ccc(-c2ccccc2)cc1`, the activity change was -20.2% (inactive).
Regarding `COc1ccc(NC(=O)Nc2ccc3c(c2)C(=O)N([C@H](C)CO)C[C@@H](C)[C@H](CN(C)CC2CCCCC2)OCCCC[C@@H](C)O3)cc1`, the activity change is -85.2% (active).
On to `CCCC(=O)N1CC2(CN(C(=O)NC(C)C)C2)c2c([nH]c3cc(OC)ccc23)[C@@H]1CO`, for which the activity change is 16.5% (inactive).
As for `CCCNC(=O)N1C[C@H](C)[C@@H](OC)CN(C)C(=O)c2ccc(NC(=O)CC)cc2OC[C@@H]1C`, the figure is 52.7% (inactive); as for `O=C(Nc1ccccc1F)N1C[C@H]2[C@@H](c3ccccc31)[C@@H](CO)N2C(=O)Cc1cccnc1`, 13.8% (inactive); as for `C[C@@H]1CN([C@@H](C)CO)S(=O)(=O)c2ccc(C#Cc3ccccc3F)cc2O[C@H]1CN(C)C(=O)c1ccc2c(c1)OCO2`, -85.3% (active).
In the case of `COc1ccc2c3c(n(C)c2c1)[C@H](CO)N(CC1CCCCC1)CC31CCN(Cc2nccs2)CC1` it was -91% (active); in that of `CO[C@H]1CN(C)C(=O)c2cc(NC(=O)Nc3ccc4c(c3)OCO4)ccc2OC[C@@H](C)NC[C@@H]1C`, -43.8% (inactive); in that of `C[C@@H]1CN([C@@H](C)CO)C(=O)c2cccc(NC(=O)Nc3ccc(F)cc3)c2O[C@H]1CN(C)C(=O)Nc1ccc(F)cc1`, -7.48% (inactive).
Take `COc1ccc(NC(=O)N(C)C[C@H]2Oc3c(NC(=O)NC(C)C)cccc3C(=O)N([C@@H](C)CO)C[C@H]2C)cc1`: the activity change is -84.2% (active).
As for `CCC(=O)N1CC2(C1)CN(Cc1cc(F)ccc1F)[C@@H](CO)c1[nH]c3cc(OC)ccc3c12`, the figure is -89.9% (active); as for `CCCNC(=O)C[C@@H]1CC[C@H]2[C@@H](COC[C@@H](O)CN2Cc2ccccc2F)O1`, 7.46% (inactive).
In the case of `CN1CCN(C(=O)C[C@H]2C[C@@H]3c4cc(NS(=O)(=O)c5ccc(F)cc5)ccc4O[C@@H]3[C@@H](CO)O2)CC1`, the activity change is -2.3% (inactive).
On to `C[C@H]1CN([C@@H](C)CO)C(=O)c2cccc(NC(=O)c3cnccn3)c2O[C@@H]1CN(C)Cc1ccc(Oc2ccccc2)cc1`, for which the activity change is -3.4% (inactive).
